Target: Albumin (Bos taurus) (UniProt P02769)
Experiment: compounds binding labelled BSA control protein – biochemical, small-molecule microarray, Alexa647 label, 635/667 nm fluorescence, artefact control for SMM control protein annotation, profiling panel (AID 1118);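 further: score merges 667 nm emission intensity and signal-to-noise per printed compound spot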
Details: BSA-A647 binding, fluorescence 635 nm, higher = more signal

Sequence of Albumin (Bos taurus) (P02769 whole entry, looked up): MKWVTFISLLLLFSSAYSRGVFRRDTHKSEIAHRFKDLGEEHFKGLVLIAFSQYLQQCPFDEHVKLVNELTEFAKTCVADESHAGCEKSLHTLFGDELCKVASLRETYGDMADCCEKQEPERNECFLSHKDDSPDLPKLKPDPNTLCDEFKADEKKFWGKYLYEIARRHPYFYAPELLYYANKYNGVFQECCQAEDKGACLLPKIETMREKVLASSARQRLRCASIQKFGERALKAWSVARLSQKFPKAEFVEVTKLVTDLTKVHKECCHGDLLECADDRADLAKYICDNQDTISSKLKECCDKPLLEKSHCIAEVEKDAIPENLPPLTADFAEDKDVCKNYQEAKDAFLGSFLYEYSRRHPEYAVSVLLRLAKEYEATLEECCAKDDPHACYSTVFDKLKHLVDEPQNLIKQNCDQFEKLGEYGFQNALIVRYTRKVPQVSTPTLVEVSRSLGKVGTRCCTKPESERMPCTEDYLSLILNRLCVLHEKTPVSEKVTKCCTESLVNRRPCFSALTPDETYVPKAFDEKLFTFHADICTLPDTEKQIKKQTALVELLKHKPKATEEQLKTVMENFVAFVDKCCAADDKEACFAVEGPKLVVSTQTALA

| SMILES | composite z-score |
| --- | --- |
| Cc1nc2cc(Br)ccc2c(=O)n1Cc1cccc(O)c1 | 0.417 |
| C=C[C@@H](C)[C@H](O)c1ccc(OCCO)cc1 | 0.189 |
| C=CCN1C(=O)[C@]2(O[C@H](CCO)[C@@H]([Si](C)(C)c3ccc(OC)cc3)[C@@H]2C)c2cc(NC(=O)c3ccc(OC)cc3)ccc21 | -0.296 |
| CCOC(=O)C[C@H]1[C@H](OC(=O)c2cc3ccccc3oc2=O)[C@@H](NC(=O)c2ccc3ccccc3c2)c2cc(OCCCO)ccc2N1C(=O)Cc1ccc(OC)cc1 | 0.684 |
| COc1ccc(C#Cc2ccc3c(c2)[C@]2(C(=O)N3)[C@H](c3ccc(OCCO)cc3)N3[C@H](c4ccccc4)[C@H](c4ccccc4)OC(=O)[C@H]3[C@@H]2C(=O)N2CCc3cc(OC)c(OC)cc3C2)cc1 | 0.0867 |
| COC(=O)c1c2oc(c1C(=O)OC)C(=O)N1CCC[C@H]1Cn1nncc1CN(Cc1ccccc1)C(=O)N[C@H](CO)CC2 | 0.333 |
| COC(=O)C(CC#Cc1ccc2c(c1)[C@]1(C(=O)N2)[C@H](c2ccc(O)cc2)N2[C@H](c3ccccc3)[C@H](c3ccccc3)OC(=O)[C@H]2[C@@H]1C(=O)N1CCCCCCC1)C(=O)OC | 0.631 |
| C=C[C@H](C)[C@H](OC(=O)Nc1ccc(OC)cc1)c1ccc(OCCO)cc1 | -0.381 |
| [N-]=[N+]=NC[C@H](Cc1ccccc1)NC(=O)c1ccccc1 | 0.494 |
| COc1ccc([Si](C)(C)[C@H]2[C@H](CC(=O)N3Cc4ccccc4C[C@H]3CO)O[C@@]3(C(=O)N(Cc4ccc(N5C(=O)c6cccc7cccc5c67)cc4)c4ccccc43)[C@@H]2C)cc1 | 0.502 |
| COc1ccc([Si](C)(C)[C@H]2[C@H](CC(=O)N3CCC[C@H]3CO)O[C@@]3(C(=O)N(Cc4ccc(N5CCC5=O)cc4)c4ccccc43)[C@@H]2C)cc1 | 0.669 |
| C=CCNC(=O)[C@H]1[C@@H]2C(=O)O[C@@H](c3ccccc3)[C@@H](c3ccccc3)N2[C@@H](c2ccc(OCCO)cc2)[C@]12C(=O)Nc1ccc(C#CCNC(N)=O)cc12 | 0.601 |
| C=CCC(OC(C)=O)[C@@H]1[C@@H](N(Cc2cccc3ccccc23)C(=O)Cc2ccc(F)cc2)c2cc(OCCCO)ccc2N1C(=O)c1ccc(-c2ccccc2)cc1 (some centres not stated) | 0.621 |
| CC1CC/C=C\[C@H]2OC34C=CCN(CCN5CCOCC5)C(=O)[C@H]3N(C(C)CO)C(=O)[C@@H]4C2C(=O)O1 (some centres not stated) | -0.712 |
| C=CCN1C(=O)[C@]2(O[C@H](CCO)[C@@H]([Si](C)(C)c3ccc(OC)cc3)[C@@H]2C)c2cc(N3C(=O)COc4ccccc43)ccc21 | 0.427 |
| CN(C)C(=O)[C@]1(CCS(=O)(=O)c2ccccc2)N=C(c2ccc(OCCCO)cc2)O[C@@H]1c1ccccc1 | 0.907 |
| Cc1ccccc1C(O)C1C=CC2C(=O)NC(=O)C2N1Nc1ccc(Cl)cc1Cl (configuration not stated) | 0.709 |
| O=C1c2ccccc2[C@](Cc2ccccc2I)(C(=O)NC2CC2)[C@H](c2ccc(CO)cc2)N1Cc1ccccc1C(F)(F)F | 0.502 |
| Cc1ccc(C(C)CC(O)C2C=CC3C(=O)N(c4ccccc4)C(=O)C3N2Nc2ccc(C#N)cc2)o1 (configuration not stated) | 1 |
| COc1ccc([Si](C)(C)[C@H]2[C@H](CCO)O[C@@]3(C(=O)N(Cc4ccccc4)c4ccc(N5C(=O)c6ccccc6Oc6ccccc65)cc43)[C@@H]2C)cc1 | 0.467 |
| COCCOC(=O)N1C(=O)[C@@]2(c3cc(C#CC4=CCCCC4)ccc31)[C@H](C(=O)N1CCCCCCC1)[C@H]1C(=O)O[C@H](c3ccccc3)[C@H](c3ccccc3)N1[C@@H]2c1ccc(OCCO)cc1 | -0.0202 |
| CC(C)[C@H]1NC(=O)[C@@]23C(=O)N[C@@H](Cc4ccccc4)C2[C@H](C)[C@@]2(C)O[C@H]2C3/C=C/C/C=C\CNC(=O)[C@H](Cc2ccccc2)NC1=O (some centres not stated) | 0.347 |
| CC(C)=CCCC(C)=CC(O)C1C=CC2C(=O)N(c3ccccc3)C(=O)C2N1Nc1ccccc1F (configuration not stated) | 0.846 |
| CC(C)C[C@@H]1NC(=O)CNC(=O)[C@@]23C(=O)N[C@@H](Cc4ccccc4)C2[C@H](C)[C@@]2(C)O[C@H]2C3/C=C/C/C=C\CNC1=O (some centres not stated) | -0.007 |
| COC(=O)[C@@]1(Cc2ccc(F)cc2)[C@H]2c3cc(C(=O)N(C)C)n(Cc4ccc(O)c(OC)c4)c3C[C@H]2CN1C(=O)c1ccccc1 | 0.862 |
| C=C(COC)C(=O)CC[C@@H](OC(=O)c1cccnc1)c1ccccc1OCCO | -0.726 |
| CN(C)CCCNC(=O)[C@@H]1c2ccccc2C(=O)N(C2CCCCC2)[C@H]1c1ccc(CO)cc1 | -0.706 |

Reference: PubChem BioAssay
